Among the data in PubChem BioAssay (Tox21) are Potency and outcome values, retold here.

The nature of test [1]: qHTS assay to identify small molecule antagonists of the estrogen receptor alpha (ER-alpha) signaling pathway using the BG1 cell line in the presence of 0.1 nM 17-beta-estradiol - cell viability counter screen (AID 1259241). Also: nearly all actives have a fitted effect of over 40% in size. Also: potency is read from the fitted curve at half-maximal effect. A digest of the protocol:
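Estradiol-stimulated (0.1 nM) VM7Luc4E2 cells exposed to compounds 22 hr; viability measured by fluorescence of cleaved CellTiter-Fluor substrate after 30 min.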

Test [2] in a line: qHTS assay to identify small molecule antagonists of the androgen receptor (AR) signaling pathway using the MDA cell line in the presence of 0.5 nM R1881 - cell viability counter screen (AID 1259242). Also: nearly all actives have a fitted effect of over 45% in size. Also: potency is read from the fitted curve at half-maximal effect. A digest of the protocol: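 qHTS format. MDA-kb2 (MMTV-luc, AR/GR responsive) + cpd + 0.5 nM R1881 final, 16 hr 37C/0% CO2 → CellTiter-Fluor 30 min → fluorescence intensity.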
(In general: qHTS replaces the single test concentration by a dilution series.)

A short description of test [3]: qHTS assay to identify small molecule HDAC inhibitors (AID 1259364). Also: potency is read from the fitted curve at half-maximal effect.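 Also: wild-type HCT-116 cells with endogenous class I/II HDAC activity; nearly all actives have a fitted effect of over 45% in size.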 A digest of the protocol:
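Quantitative high-throughput format: overnight-seeded HCT-116 cells got compounds for 2 hr at 37C; HDAC-Glo I/II reagent added, 30 min RT, luminescence measured.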

Test [4] is described as follows: qHTS assay to identify small molecule agonists of the sonic hedgehog signaling (Shh) pathway - cell viability counter screen (AID 1259366). Also: nearly all actives have a fitted effect of over 50% in size. Also: potency is read from the fitted curve at half-maximal effect. A digest of the protocol: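 Same-well cytotoxicity read. Gli1-Luc reporter 3T3 cells; compounds 24hr, 37C/5% CO2; CellTiter-Fluor fluorescence.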
A short description of test [5]: qHTS assay to identify small molecule agonists of the sonic hedgehog signaling (Shh) pathway (AID 1259368; calls by dose curve;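 also: NIH/3T3-derived 3T3Gli1-Luc cells carrying a stable Gli1-driven firefly luciferase reporter; series mostly up to about 92 µM; nearly all actives have a fitted effect of over 15% in size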). A digest of the protocol: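 Quantitative high-throughput format using a Gli1-driven firefly luciferase reporter line derived from NIH/3T3 cells. After a 24 hr compound treatment at 37 C and 5% CO2, luminescence reported Gli1 response element activity.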
A short description of test [6]: qHTS assay to identify small molecule antagonists of the sonic hedgehog signaling (Shh) pathway (AID 1259369; calls by dose curve; also: nearly all actives have a fitted effect of over 45% in size; also: potency is read from the fitted curve at half-maximal effect). A digest of the protocol:
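Stable Gli1-Luc reporter NIH/3T3 clone; quantitative HTS in stimulated mode with conditioned medium. Luminescence measured after 24hr compound treatment at 37 C.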

The target in test [7] is Estrogen receptor beta (Homo sapiens) (UniProt Q92731). The experiment in a line: qHTS assay to identify small molecule antagonists of the estrogen receptor beta (ER-beta) signaling pathway (AID 1259378; active = well fitted inhibition curve with a large enough effect in the signal ratio in the repeat runs, not every such curve was filed as active; the % refers to the signal ratio; also: potency is read from the fitted curve at half-maximal effect). A digest of the protocol:
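ER-beta-UAS-bla HEK293T (GripTite) cells in 2% charcoal-stripped FBS medium were preincubated 6 hr at 37C, dosed with compound, then stimulated with 1 nM E2 (final) for 16 hr; beta-lactamase reporter read by B/G FRET fluorescence after 2 hr substrate loading.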

A short description of test [8]: qHTS assay to identify small molecule agonists of the androgen receptor (AR) signaling pathway in the presence of an antagonist - cell viability counter screen (AID 1259379). Also: nearly all actives have a fitted effect of over 25% in size. Also: potency is read from the fitted curve at half-maximal effect. A digest of the protocol: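 Nilutamide-containing (3.0uM final) MDA-kb2 cultures, 3,000 cells/well, were treated with compounds across 15 concentrations. After 16 hr at 37C with no CO2, cell viability was determined by CellTiter-Fluor fluorescence in the luciferase assay wells.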

Test [9] is described as follows: qHTS assay to identify small molecule agonists of the estrogen receptor beta (ER-beta) signaling pathway - cell viability counter screen (AID 1259380). Also: nearly all actives have a fitted effect of over 30% in size. Also: potency is read from the fitted curve at half-maximal effect. A digest of the protocol:
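Steps: plate ER-beta-UAS-bla HEK293T cells, rest 6 hr; add compounds in DMSO; incubate 16 hr at 37C, 5% CO2; add FRET substrate 2 hr; add CellTiter-Glo, wait 30 min at room temperature; read luminescence.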

Test [10] is described as follows: qHTS assay to identify small molecule antagonists of the estrogen receptor beta (ER-beta) signaling pathway - cell viability counter screen (AID 1259382). Also: nearly all actives have a fitted effect of over 55% in size. Also: potency is read from the fitted curve at half-maximal effect. A digest of the protocol:
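Viability is scored by CellTiter-Glo luminescence (30 min, room temperature) in ER-beta-UAS-bla HEK293T wells already read for reporter fluorescence. Compound exposure lasts 16 hr at 37C alongside 1nM 17-beta-estradiol in charcoal-stripped serum medium.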

A short description of test [11]: qHTS assay to identify small molecule agonists or antagonists of the thyroid stimulating hormone receptor (TSHR) signaling pathway - wild type cell line counter screen (AID 1259384; calls by dose curve). A digest of the protocol: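 Wild-type HEK293 cells were plated 18 h at 37 C/5% CO2, pin-dosed with compound plus Ro20-1724 medium, held 30 min at room temperature, then given cAMP-d2 and anti-cAMP-cryptate; fluorescence was read after 1 h. Fifteen concentrations, triplicate.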

Test [12] is described as follows: qHTS assay to identify small molecule HDAC inhibitors - cell viability counter screen (AID 1259365). Also: nearly all actives have a fitted effect of over 50% in size. Also: potency is read from the fitted curve at half-maximal effect. A digest of the protocol: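 After overnight seeding at 1,500 cells per well, wild-type HCT-116 cultures took up compounds in DMSO for 2hr at 37 C. Viable cell content came from luminescence with CellTiter-Glo.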
A short description of test [13]: qHTS assay to identify small molecule antagonists of the sonic hedgehog signaling (Shh) pathway - cell viability counter screen (AID 1259367). Also: nearly all actives have a fitted effect of over 55% in size. Also: potency is read from the fitted curve at half-maximal effect. A digest of the protocol:
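Conditioned medium drove Shh signaling in 3T3 Gli1-Luc cells exposed to compounds at 37C and 5% CO2. Viability was determined from CellTiter-Fluor fluorescence, with reagent incubated 1 hr after 23 hr of treatment.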

In test [14] the target is Thyrotropin receptor (Homo sapiens) (UniProt P16473). Description: qHTS assay to identify small molecule antagonists of the thyroid stimulating hormone receptor (TSHR) signaling pathway (AID 1259385; calls by dose curve; also: nearly all actives have a fitted effect of over 20% in size; also: potency is read from the fitted curve at half-maximal effect). A digest of the protocol:
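TSHR-HEK293 cells were plated and held 18 h at 37C/5% CO2, then given compound plus Ro20-1724 and stimulated with TSH at 1.5 ng/mL final. After 30 min at room temperature, cAMP was detected with cAMP-d2/anti-cAMP-cryptate (1 h) by fluorescence.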

Test [15] addresses Estrogen receptor (Homo sapiens) (UniProt P03372). Description: qHTS assay to identify small molecule agonists of the estrogen receptor alpha (ER-alpha) signaling pathway in the presence of an antagonist (AID 1259383; calls by dose curve; also: nearly all actives have a fitted effect of over 15% in size; also: potency is read from the fitted curve at half-maximal effect; as to activation: top concentration of the series differs between compounds). A digest of the protocol: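 Readout was ERE-driven luciferase luminescence in VM7Luc4E2 cells, which express full-length ER-alpha endogenously. Compounds were tested at 15 concentrations for 22hr alongside 10.0nM ICI-182,780 (final concentration).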

Test [16] has as its target Estrogen receptor beta (Homo sapiens) (UniProt Q92731). The experiment in a line: qHTS assay to identify small molecule agonists of the estrogen receptor beta (ER-beta) signaling pathway (AID 1259377; active = well fitted activation curve with a large enough effect in the signal ratio in the repeat runs, not every such curve was filed as active; the % refers to the signal ratio). A digest of the protocol: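 Read-out: beta-lactamase FRET fluorescence. Cell line: ER-beta-UAS-bla HEK293T in 2% charcoal-stripped FBS. Exposure: 16 hr at 37C. Substrate step: 2 h at room temperature.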

Molecules are shown by their SMILES. Values joined by “and” are separate entries in the source; they are usually repeats but may differ in a detail not shown here. Equal values may be shown once. Records with an inconclusive call do not appear. Active and inactive are the calls of the source. Unless noted, calls follow the shape of the dose curve; as a rule, active = well fitted curve in the direction sought with a large enough effect in the repeat runs; inconclusive = weak or mixed curves; inactive = no such curve, though single readings can be large; an effect the other way counts as inactive or inconclusive.

Chain of Estrogen receptor (Homo sapiens) (P03372 whole entry, looked up): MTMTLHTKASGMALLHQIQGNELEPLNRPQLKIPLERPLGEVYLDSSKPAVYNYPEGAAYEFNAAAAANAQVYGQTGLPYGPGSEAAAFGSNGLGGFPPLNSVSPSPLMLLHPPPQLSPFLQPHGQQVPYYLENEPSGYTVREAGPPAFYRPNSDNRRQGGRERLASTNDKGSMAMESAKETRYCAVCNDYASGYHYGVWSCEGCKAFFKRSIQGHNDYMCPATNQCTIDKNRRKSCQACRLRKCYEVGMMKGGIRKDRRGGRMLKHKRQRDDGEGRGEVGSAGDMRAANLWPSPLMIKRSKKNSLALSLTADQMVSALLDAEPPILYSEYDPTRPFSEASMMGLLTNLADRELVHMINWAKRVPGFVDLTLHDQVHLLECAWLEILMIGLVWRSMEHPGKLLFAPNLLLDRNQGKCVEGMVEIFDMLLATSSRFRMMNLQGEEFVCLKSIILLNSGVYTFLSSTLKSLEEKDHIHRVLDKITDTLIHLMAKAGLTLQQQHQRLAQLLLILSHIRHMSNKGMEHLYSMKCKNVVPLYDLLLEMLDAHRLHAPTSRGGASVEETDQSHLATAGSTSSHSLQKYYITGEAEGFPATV
Chain of Estrogen receptor beta (Homo sapiens) (Q92731 whole entry, looked up): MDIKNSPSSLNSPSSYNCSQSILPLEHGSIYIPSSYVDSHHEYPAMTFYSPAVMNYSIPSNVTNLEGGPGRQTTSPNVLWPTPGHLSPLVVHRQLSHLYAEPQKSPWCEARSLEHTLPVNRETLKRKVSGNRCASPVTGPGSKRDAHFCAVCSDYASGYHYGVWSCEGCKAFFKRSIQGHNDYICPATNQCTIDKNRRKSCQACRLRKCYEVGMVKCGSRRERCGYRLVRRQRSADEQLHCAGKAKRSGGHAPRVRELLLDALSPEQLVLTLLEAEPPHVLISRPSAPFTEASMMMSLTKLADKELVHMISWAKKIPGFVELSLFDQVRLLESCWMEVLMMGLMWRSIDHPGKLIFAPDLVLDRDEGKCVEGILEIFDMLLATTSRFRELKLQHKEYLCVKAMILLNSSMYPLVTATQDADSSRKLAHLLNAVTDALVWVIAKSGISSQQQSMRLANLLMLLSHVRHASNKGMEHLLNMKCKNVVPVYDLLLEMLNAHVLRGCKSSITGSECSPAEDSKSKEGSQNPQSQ
Chain of Thyrotropin receptor (Homo sapiens) (P16473 whole entry, looked up): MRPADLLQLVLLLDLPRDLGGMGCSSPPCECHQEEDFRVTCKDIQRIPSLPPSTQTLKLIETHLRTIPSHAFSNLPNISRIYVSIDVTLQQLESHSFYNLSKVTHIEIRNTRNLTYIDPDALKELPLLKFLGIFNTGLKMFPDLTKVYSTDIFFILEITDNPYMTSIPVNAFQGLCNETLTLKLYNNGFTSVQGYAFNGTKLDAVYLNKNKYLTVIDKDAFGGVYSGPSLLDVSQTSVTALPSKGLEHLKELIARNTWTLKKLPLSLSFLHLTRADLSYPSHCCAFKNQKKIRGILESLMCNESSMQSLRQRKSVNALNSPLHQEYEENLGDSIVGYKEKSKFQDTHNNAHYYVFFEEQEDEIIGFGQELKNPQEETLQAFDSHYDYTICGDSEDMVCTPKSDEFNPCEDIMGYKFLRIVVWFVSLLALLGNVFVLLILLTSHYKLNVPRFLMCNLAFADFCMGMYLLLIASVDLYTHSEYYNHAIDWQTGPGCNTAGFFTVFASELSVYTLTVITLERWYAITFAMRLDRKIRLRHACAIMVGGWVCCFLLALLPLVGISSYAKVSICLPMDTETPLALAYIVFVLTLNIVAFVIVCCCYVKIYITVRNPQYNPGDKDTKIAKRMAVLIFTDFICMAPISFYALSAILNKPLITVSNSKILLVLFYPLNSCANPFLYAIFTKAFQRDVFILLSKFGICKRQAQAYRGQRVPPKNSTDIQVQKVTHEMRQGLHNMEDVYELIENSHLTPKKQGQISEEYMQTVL

On to `CC(C)c1ccc2c(c1)CC[C@H]1[C@](C)(CN)CCC[C@]21C`, for which the Potency entry in [1], in test [3] and in test [5] was “inactive” in each case. Moreover, the Potency in test [2] is 48.6 µM (active); in [4], 48.6 µM (active); in [6], 15.4 µM (active); in test [7], 61.1 µM (active); in test [8], 43.3 µM (active); in [9] it was 54.5 µM (active). In test [10], the Potency is 61.1 µM (active). Also, in [11], the result was inactive.
In the case of `Oc1cccc2cc3cccc(O)c3c(O)c12`, the Potency entry in [1], in test [2], in test [3], in test [12], in test [4] and in test [13] was “inactive” in each case. The Potency entry in test [5], in test [6], in [9], in test [10] and in test [14] was “inactive” throughout. In test [11], the result was inactive.
Consider `Nc1c(Cl)cc(Cl)cc1Cl`, for which the Potency result in test [1], in test [2], in test [3], in test [4], in test [13] and in [5] was “inactive” each time. Also, the Potency entry in [8], in test [9], in [10] and in test [14] was “inactive” throughout. The compound was classed as inactive in [11].
As for `CCCCCCCCCCCC[N+](C)(C)CCCCCCCCCCCC`, the Potency is 54.5 µM (active) in [1]; 27.3 µM (active) in test [2]; 54.5 µM (active) in test [12]; 24.3 µM (active) in test [4]; 27.3 µM (active) in [13]; 30.6 µM (active) in test [8]. In addition, the Potency in test [9] and in test [10] was 21.7 µM (active) each time. Moreover, the Potency entry in test [3], in [5], in test [15] and in [14] was “inactive” in each case. Further, the result in test [11] was inactive.
Turning to `CCCCN1C(=O)[C@@H]([C@H](O)C2CCCCC2)NC(=O)C12CCN(Cc1ccc(Oc3ccc(C(=O)O)cc3)cc1)CC2`, the Potency result in test [1], in test [2], in test [3], in test [12], in test [5] and in [16] was “inactive” throughout. The Potency entry in [10] and in test [15] was “inactive” each time. The compound was called inactive in test [11].
In the case of `CCCCCCCCn1sc(Cl)c(Cl)c1=O`, the Potency result in test [1], in test [3], in test [12], in [5], in [16] and in test [15] was “inactive” in each case. The Potency was 15.4 µM (active) in test [2], 27.3 µM (active) in test [8], 12.2 µM (active) in test [9] and 61.1 µM (active) in test [14]. Besides, the call in [11] was inactive.
Consider `CCCCCCCCOC(=O)c1ccc(O)cc1`, for which the Potency result in test [1], in test [2], in [3], in [12], in test [4] and in test [13] was “inactive” each time. In addition, the Potency entry in [5], in [16] and in test [8] was “inactive” in each case. Further, the Potency in test [9] was 54.3 µM (active) and 48.6 µM (active); in test [10] it was 43.1 µM (active); in test [15], 54.5 µM (active). In test [11], the compound was classed as inactive.
As for `CCC1OCC(COc2ccc(Oc3ccccc3)cc2)O1` (centres undefined), the Potency entry in test [1], in [2], in test [12], in [5], in test [16] and in test [7] was “inactive” throughout. Moreover, the Potency result in test [8], in test [9] and in test [10] was “inactive” each time. Further, the Potency in [3] was 17.2 µM (active); in test [13], 61.1 µM (active). Also, the compound was classed as inactive in test [11].
Regarding `O=CC=C(c1ccccc1)c1ccccc1`, the Potency entry in [1], in [2], in test [3], in test [12], in test [5] and in [15] was “inactive” each time. Besides, the Potency entry in test [14] was “inactive”. Moreover, the Potency in [4] is 49 µM (active); in test [7], 7.76 µM (active); in [9], 27.5 µM (active); in test [10], 27.5 µM (active). The compound was called inactive in test [11].
